Values joined by “and” are separate entries in the source; they are usually repeats but may differ in a detail not shown here. Equal entries are not always repeated. Inconclusive results are not listed. Active and inactive are the calls of the source. The calls were made as follows, unless noted: active = hit-call score of the fitted dose curve at least 0.9, where 1 is the maximum; inconclusive = response in the unintended direction; inactive = score below 0.9.
What was measured:
[1] = target: Estrogen receptor beta (Homo sapiens) (UniProt Q92731); assay: OT_ER_ERbERb_1440: Odyssey Thera (OT) 24-hour HEK293T Protein-Complementation Assay for Estrogen Receptor-beta/-beta Homodimer (AID 2283380);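 also: fluorescence gain from ER beta LBD homodimer complementation read by laser scanning cytometry; scored as signal increase over DMSO baseline for both agonists and antagonists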
Summary of the method: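 HEK293T cells stably expressing human ER-beta LBD (aa 310-547) PCA homodimer pair, dosed 24 h; formaldehyde-fixed, Draq5-stained. Readout: increase in nuclear (agonist) or nuclear plus cytoplasmic (antagonist) fluorescence intensity versus DMSO, gain-of-signal fitting.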

[2] = target: Estrogen receptor (Homo sapiens) (UniProt P03372); assay: OT_ERa_GFPERaERE_0480: Odyssey Thera (OT) 8-hour HeLa Transcription Induction Assay for Estrogen Receptor (AID 2283381; active = hit-call score of the fitted dose curve at least 0.9, where 1 is the maximum; inactive = score below 0.9)
Summary of the method: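 Fluorescent reporter signal, imaged by microscopy and scored with image-analysis algorithms, was taken 8 h after chemical dosing of HeLa cells; activity was fitted upward relative to DMSO.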

[3] = target: Estrogen receptor (Homo sapiens) (UniProt P03372); assay: OT_ERa_GFPERaERE_0120: Odyssey Thera (OT) 2-hour HeLa Transcription Induction Assay for Estrogen Receptor (AID 2283382)
Summary of the method: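 HeLa, 384-well, 2 h chemical exposure; GFP reporter induction (ERE), fluorescence microscopy; high content image analysis; positive fitting direction vs DMSO.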

[4] = target: Retinoic acid receptor RXR-alpha (Homo sapiens) (UniProt P19793); assay: OT_NURR1_NURR1RXRa_0480: Odyssey Thera (OT) 8-hour HEK293T Protein Complementation Assay for Nurr1/retinoid X receptor (RXR) (AID 2283385)
Summary of the method: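 8 h compound exposure, HEK293T; Nurr1/RXRα fragment complementation; fluorescence intensity; positive fitting direction vs DMSO baseline.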

[5] = target: Retinoic acid receptor RXR-alpha (Homo sapiens) (UniProt P19793); assay: OT_NURR1_NURR1RXRa_1440: Odyssey Thera (OT) 24-hour HEK293T Protein Complementation Assay for Nurr1/retinoid X receptor (RXR) (AID 2283386)
Summary of the method: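 Interaction of Nurr1 with RXRα brings fused reporter fragments together in human HEK293T cells, restoring a functional reporter. Fluorescence intensity is measured 24 h after chemical treatment, and values are analysed in the positive direction against DMSO.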

[6] = target: Peroxisome proliferator-activated receptor gamma (Homo sapiens) (UniProt P37231); assay: OT_PPARg_PPARgSRC1_0480: Odyssey Thera (OT) 8-hour Protein-Complementation Assay for Peroxisome Proliferator-activated Receptor Gamma / SRC-1 Co-activator (AID 2283387);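 also: nuclear to cytoplasmic split Venus YFP fluorescence ratio reporting PPARg SRC-1 interaction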
Summary of the method: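 Protein-fragment complementation of split Venus YFP reports PPARg/SRC-1 interaction in HEK293T (transfected 48 h before treatment), exposed 8 h. Readout: N/C fluorescence ratio at 488 nm from imaging, Draq5 for segmentation, positive fit relative to DMSO.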

[7] = target: Bile acid receptor (Homo sapiens) (UniProt Q96RI1); assay: OT_FXR_FXRSRC1_1440: Odyssey Thera (OT) 24-hour HEK293T Protein-Complementation Assay for Farnesoid X receptor/SRC-1 Co-activator (AID 2283384)
Summary of the method: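 Compounds are applied to human kidney HEK293T cells expressing bait and prey fused to reporter protein fragments; after 24 h, reconstituted reporter fluorescence is measured. Activity is fitted as signal gain over DMSO.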

[8] = read-out: Tumor necrosis factor receptor superfamily member 6 (Homo sapiens) (UniProt P25445); assay: LTEA_HepaRG_FAS: Life Technologies and Expression Analysis (LTEA) Assay for Fas cell surface death receptor (FAS) using HepaRG (AID 2283447; active = hit-call score of the fitted dose curve at least 0.9, where 1 is the maximum; inactive = score below 0.9); settings: mRNA level, 48 h; actives raise or lower the signal
Summary of the method: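 Differentiated human HepaRG cells, pre-cultured 48 h, were exposed in duplicate for 48 h to 8-point half-log concentrations (top 100 uM, 0.5% DMSO) in serum-free induction medium; FAS mRNA measured by qRT-PCR, normalized to ACTB/GAPDH/POLR2A, bidirectional fit versus DMSO.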

[9] = read-out: Fatty acid synthase (Homo sapiens) (UniProt P49327); assay: LTEA_HepaRG_FASN: Life Technologies and Expression Analysis (LTEA) Assay for Fatty Acid Synthase (FASN) using HepaRG (AID 2283448; active = hit-call score of the fitted dose curve at least 0.9, where 1 is the maximum; inactive = score below 0.9); settings: mRNA level, 48 h; actives raise or lower the signal
Summary of the method: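 FASN expression changes, up or down relative to 0.5% DMSO, were measured by qRT-PCR in human HepaRG cells after 48 h treatment with chemicals at eight concentrations (half-log steps from 100 uM).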

[10] = CEETOX_H295R_11DCORT: CeeTox H295R High-throughput Steroidogenesis Assay for 11-Deoxycortisol (11DCORT) (AID 2283432; active = hit-call score of the fitted dose curve at least 0.9, where 1 is the maximum; inactive = score below 0.9); settings: actives raise or lower the signal
Summary of the method: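 Human adrenal H295R cells were prestimulated with 10 uM forskolin for 48 h, then exposed to test chemical (0.1% DMSO final) for 48 h. Medium 11-deoxycortisol was quantified by MTBE extraction and HPLC-MS/MS; bidirectional fitting relative to DMSO.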

[11] = CEETOX_H295R_OHPROG: CeeTox H295R High-throughput Steroidogenesis Assay for OH-Progesterone (OHPROG) (AID 2283435; active = hit-call score of the fitted dose curve at least 0.9, where 1 is the maximum; inactive = score below 0.9;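 as to AC50: 17alpha-hydroxyprogesterone secreted into medium measured by HPLC-MS/MS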); settings: actives raise or lower the signal
Summary of the method: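 H295R, 10 uM forskolin prestim 48 h; cmpd in 0.1% DMSO 48 h; medium MTBE-extracted, HPLC-MS/MS for OH-progesterone; 7-pt std curve; bidirectional fit vs DMSO; MTT viability, chemicals diluted until viability >/=70%.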

[12] = CEETOX_H295R_ANDR: CeeTox H295R High-throughput Steroidogenesis Assay for Androstenedione (ANDR) (AID 2283436; active = hit-call score of the fitted dose curve at least 0.9, where 1 is the maximum; inactive = score below 0.9); settings: actives raise or lower the signal
Summary of the method: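 H295R human adrenal cells (passages ≤10) were exposed to test chemicals for 48 h; androstenedione in medium was MTBE-extracted and quantified by HPLC-MS/MS against a 7-point standard curve. Bidirectional fitting used DMSO as baseline.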

[13] = CEETOX_H295R_CORTIC: CeeTox H295R High-throughput Steroidogenesis Assay for Corticosterone (CORTIC) (AID 2283437; active = hit-call score of the fitted dose curve at least 0.9, where 1 is the maximum; inactive = score below 0.9;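 also: corticosterone secreted into medium quantified by mass spectrometry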); settings: actives raise or lower the signal
Summary of the method: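 H295R cells were prestimulated 48 h with 10 uM forskolin, then exposed 48 h to test chemical in 0.1% DMSO. Medium corticosterone was MTBE-extracted and quantified by HPLC-MS/MS; bidirectional fit versus DMSO baseline.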

[14] = CEETOX_H295R_CORTISOL: CeeTox H295R High-throughput Steroidogenesis Assay for Cortisol (AID 2283438; active = hit-call score of the fitted dose curve at least 0.9, where 1 is the maximum; inactive = score below 0.9;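 also: cortisol secreted into medium quantified by LC-MS/MS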); settings: actives raise or lower the signal
Summary of the method: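 Forskolin 10 uM 48 h prestim → test cmpd in DMSO (0.1% final) 48 h → medium MTBE-extracted → LC-MS/MS cortisol vs 7-pt std curve. Gain/loss of signal fitted vs DMSO. MTT viability in same wells.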

[15] = CEETOX_H295R_PROG: CeeTox H295R High-throughput Steroidogenesis Assay for Progesterone (PROG) (AID 2283442; active = hit-call score of the fitted dose curve at least 0.9, where 1 is the maximum; inactive = score below 0.9); settings: actives raise or lower the signal
Summary of the method: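 Measured analyte is progesterone secreted by H295R cells at 48 h of chemical treatment, following 10 uM forskolin priming. Quantitation used HPLC-MS/MS against a 7-point standard curve; cytotoxicity was checked by MTT absorbance.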

[16] = target: Bile acid receptor (Homo sapiens) (UniProt Q96RI1); assay: OT_FXR_FXRSRC1_0480: Odyssey Thera (OT) 8-hour HEK293T Protein-Complementation Assay for Farnesoid X receptor/SRC-1 Co-activator (AID 2283383)
Summary of the method: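 Human kidney HEK293T cells carried FXR/SRC-1 fragment-complementation constructs. Compounds were added and incubated 8 h. Reporter reassembly upon receptor–co-activator interaction was then quantified by fluorescence, with curves fitted in the positive direction relative to DMSO.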

[17] = target: Peroxisome proliferator-activated receptor gamma (Homo sapiens) (UniProt P37231); assay: OT_PPARg_PPARgSRC1_1440: Odyssey Thera (OT) 24-hour Protein-Complementation Assay for Peroxisome Proliferator-activated Receptor Gamma/ SRC-1 Co-activator (AID 2283388);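 also: nuclear to cytoplasmic ratio of reconstituted Venus YFP fluorescence in fixed imaged cells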
Summary of the method: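 Cells carrying the PPARg/SRC-1 fragment-complementation reporter receive compound for 24 hours, are fixed and counterstained with Draq5, then imaged. Increased nuclear relative to cytoplasmic YFP fluorescence above DMSO baseline indicates binding activity.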

[18] = CEETOX_H295R_ESTRADIOL: CeeTox H295R High-throughput Steroidogenesis Assay for Estradiol (AID 2283440; active = hit-call score of the fitted dose curve at least 0.9, where 1 is the maximum; inactive = score below 0.9;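 also: estradiol secreted into medium quantified by LC-MS/MS after dansyl derivatisation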); settings: actives raise or lower the signal
Summary of the method: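 Readout is estradiol in conditioned medium, quantified by reverse-phase HPLC-MS/MS against a 7-point standard curve. Cells: H295R, forskolin-stimulated, then dosed 48 h in 0.1% DMSO; activity fitted in both directions relative to DMSO.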

[19] = CEETOX_H295R_ESTRONE: CeeTox H295R High-throughput Steroidogenesis Assay for Estrone (AID 2283441; active = hit-call score of the fitted dose curve at least 0.9, where 1 is the maximum; inactive = score below 0.9;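 also: estrone secreted into medium measured by LC-MS/MS after dansyl derivatization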); settings: actives raise or lower the signal
Summary of the method: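 H295R cells prestimulated 48 h with 10 uM forskolin, then exposed 48 h to chemicals in 0.1% DMSO final; estrone in medium extracted with MTBE, dansyl-derivatized, quantified by HPLC-MS/MS; bidirectional fitting versus DMSO, viability by MTT.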

Chain of Bile acid receptor (Homo sapiens) (Q96RI1 whole entry, looked up, the tested form may be a part): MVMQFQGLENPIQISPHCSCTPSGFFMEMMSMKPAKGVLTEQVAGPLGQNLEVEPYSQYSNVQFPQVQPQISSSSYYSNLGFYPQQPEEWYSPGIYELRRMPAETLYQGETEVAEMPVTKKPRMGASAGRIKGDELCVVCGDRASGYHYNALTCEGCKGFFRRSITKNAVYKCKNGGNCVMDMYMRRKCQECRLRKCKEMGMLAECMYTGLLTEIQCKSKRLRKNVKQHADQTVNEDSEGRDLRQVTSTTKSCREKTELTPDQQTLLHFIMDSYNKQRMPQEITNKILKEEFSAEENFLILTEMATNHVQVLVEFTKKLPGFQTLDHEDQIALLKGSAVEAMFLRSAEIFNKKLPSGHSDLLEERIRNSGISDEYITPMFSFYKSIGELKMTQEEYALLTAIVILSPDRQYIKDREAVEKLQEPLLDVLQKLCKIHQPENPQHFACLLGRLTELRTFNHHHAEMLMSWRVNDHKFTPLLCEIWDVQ
Chain of Estrogen receptor (Homo sapiens) (P03372 whole entry, looked up): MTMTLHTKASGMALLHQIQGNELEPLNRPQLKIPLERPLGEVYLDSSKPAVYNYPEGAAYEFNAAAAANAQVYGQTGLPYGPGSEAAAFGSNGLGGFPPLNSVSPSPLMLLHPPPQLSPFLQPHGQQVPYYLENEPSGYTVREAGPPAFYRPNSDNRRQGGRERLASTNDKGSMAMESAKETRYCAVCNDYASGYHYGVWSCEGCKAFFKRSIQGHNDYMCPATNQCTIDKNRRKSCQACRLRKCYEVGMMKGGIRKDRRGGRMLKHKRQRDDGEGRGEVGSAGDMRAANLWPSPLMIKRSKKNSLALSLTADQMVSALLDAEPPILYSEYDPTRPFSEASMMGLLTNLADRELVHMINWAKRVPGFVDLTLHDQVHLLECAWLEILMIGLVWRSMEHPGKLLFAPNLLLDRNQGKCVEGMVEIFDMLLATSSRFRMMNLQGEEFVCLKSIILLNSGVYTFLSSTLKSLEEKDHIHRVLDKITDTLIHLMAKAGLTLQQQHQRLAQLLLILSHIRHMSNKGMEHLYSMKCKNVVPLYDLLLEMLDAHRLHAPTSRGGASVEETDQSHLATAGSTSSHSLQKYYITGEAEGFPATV
Chain of Estrogen receptor beta (Homo sapiens) (Q92731 whole entry, looked up, the tested form may be a part): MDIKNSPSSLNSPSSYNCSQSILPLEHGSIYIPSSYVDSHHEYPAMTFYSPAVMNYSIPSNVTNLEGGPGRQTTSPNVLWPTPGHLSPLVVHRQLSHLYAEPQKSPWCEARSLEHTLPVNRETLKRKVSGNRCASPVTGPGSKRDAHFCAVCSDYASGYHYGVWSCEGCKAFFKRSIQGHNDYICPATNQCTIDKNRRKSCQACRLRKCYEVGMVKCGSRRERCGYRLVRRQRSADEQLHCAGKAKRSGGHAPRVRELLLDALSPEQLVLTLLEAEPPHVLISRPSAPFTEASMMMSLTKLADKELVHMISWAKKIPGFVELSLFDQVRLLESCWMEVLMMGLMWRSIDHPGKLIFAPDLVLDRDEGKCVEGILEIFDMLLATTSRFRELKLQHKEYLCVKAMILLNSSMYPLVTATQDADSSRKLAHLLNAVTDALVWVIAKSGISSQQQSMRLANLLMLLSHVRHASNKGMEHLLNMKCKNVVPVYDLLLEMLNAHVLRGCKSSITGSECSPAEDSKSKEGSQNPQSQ
Chain of Retinoic acid receptor RXR-alpha (Homo sapiens) (P19793 whole entry, looked up, the tested form may be a part): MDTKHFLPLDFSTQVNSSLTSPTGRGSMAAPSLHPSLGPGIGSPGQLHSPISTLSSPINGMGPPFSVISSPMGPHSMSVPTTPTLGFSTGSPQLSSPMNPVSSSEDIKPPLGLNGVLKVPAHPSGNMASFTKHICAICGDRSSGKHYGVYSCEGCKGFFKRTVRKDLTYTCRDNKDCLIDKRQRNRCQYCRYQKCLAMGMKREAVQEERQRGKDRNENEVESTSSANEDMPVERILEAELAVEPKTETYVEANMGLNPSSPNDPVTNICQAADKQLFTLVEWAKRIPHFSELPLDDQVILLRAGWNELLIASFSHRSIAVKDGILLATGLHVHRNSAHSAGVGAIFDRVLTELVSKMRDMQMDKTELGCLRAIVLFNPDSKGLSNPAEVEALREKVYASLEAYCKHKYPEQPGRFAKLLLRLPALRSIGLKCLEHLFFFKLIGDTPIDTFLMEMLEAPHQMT
Chain of Peroxisome proliferator-activated receptor gamma (Homo sapiens) (P37231 whole entry, looked up, the tested form may be a part): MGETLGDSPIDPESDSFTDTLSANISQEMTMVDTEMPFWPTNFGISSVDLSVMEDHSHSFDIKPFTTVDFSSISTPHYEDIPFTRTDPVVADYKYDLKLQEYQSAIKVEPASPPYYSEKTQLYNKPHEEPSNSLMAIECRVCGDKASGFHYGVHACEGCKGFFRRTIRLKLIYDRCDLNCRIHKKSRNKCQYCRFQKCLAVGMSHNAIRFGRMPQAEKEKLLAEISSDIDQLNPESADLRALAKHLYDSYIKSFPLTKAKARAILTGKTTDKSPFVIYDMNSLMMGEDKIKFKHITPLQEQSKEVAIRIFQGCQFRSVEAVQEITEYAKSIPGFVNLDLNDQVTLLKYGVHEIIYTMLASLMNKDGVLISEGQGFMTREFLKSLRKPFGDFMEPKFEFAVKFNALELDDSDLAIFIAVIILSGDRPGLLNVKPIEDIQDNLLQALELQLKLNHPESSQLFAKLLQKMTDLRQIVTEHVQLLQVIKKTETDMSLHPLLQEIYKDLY
Chain of Fatty acid synthase (Homo sapiens) (P49327 whole entry, looked up): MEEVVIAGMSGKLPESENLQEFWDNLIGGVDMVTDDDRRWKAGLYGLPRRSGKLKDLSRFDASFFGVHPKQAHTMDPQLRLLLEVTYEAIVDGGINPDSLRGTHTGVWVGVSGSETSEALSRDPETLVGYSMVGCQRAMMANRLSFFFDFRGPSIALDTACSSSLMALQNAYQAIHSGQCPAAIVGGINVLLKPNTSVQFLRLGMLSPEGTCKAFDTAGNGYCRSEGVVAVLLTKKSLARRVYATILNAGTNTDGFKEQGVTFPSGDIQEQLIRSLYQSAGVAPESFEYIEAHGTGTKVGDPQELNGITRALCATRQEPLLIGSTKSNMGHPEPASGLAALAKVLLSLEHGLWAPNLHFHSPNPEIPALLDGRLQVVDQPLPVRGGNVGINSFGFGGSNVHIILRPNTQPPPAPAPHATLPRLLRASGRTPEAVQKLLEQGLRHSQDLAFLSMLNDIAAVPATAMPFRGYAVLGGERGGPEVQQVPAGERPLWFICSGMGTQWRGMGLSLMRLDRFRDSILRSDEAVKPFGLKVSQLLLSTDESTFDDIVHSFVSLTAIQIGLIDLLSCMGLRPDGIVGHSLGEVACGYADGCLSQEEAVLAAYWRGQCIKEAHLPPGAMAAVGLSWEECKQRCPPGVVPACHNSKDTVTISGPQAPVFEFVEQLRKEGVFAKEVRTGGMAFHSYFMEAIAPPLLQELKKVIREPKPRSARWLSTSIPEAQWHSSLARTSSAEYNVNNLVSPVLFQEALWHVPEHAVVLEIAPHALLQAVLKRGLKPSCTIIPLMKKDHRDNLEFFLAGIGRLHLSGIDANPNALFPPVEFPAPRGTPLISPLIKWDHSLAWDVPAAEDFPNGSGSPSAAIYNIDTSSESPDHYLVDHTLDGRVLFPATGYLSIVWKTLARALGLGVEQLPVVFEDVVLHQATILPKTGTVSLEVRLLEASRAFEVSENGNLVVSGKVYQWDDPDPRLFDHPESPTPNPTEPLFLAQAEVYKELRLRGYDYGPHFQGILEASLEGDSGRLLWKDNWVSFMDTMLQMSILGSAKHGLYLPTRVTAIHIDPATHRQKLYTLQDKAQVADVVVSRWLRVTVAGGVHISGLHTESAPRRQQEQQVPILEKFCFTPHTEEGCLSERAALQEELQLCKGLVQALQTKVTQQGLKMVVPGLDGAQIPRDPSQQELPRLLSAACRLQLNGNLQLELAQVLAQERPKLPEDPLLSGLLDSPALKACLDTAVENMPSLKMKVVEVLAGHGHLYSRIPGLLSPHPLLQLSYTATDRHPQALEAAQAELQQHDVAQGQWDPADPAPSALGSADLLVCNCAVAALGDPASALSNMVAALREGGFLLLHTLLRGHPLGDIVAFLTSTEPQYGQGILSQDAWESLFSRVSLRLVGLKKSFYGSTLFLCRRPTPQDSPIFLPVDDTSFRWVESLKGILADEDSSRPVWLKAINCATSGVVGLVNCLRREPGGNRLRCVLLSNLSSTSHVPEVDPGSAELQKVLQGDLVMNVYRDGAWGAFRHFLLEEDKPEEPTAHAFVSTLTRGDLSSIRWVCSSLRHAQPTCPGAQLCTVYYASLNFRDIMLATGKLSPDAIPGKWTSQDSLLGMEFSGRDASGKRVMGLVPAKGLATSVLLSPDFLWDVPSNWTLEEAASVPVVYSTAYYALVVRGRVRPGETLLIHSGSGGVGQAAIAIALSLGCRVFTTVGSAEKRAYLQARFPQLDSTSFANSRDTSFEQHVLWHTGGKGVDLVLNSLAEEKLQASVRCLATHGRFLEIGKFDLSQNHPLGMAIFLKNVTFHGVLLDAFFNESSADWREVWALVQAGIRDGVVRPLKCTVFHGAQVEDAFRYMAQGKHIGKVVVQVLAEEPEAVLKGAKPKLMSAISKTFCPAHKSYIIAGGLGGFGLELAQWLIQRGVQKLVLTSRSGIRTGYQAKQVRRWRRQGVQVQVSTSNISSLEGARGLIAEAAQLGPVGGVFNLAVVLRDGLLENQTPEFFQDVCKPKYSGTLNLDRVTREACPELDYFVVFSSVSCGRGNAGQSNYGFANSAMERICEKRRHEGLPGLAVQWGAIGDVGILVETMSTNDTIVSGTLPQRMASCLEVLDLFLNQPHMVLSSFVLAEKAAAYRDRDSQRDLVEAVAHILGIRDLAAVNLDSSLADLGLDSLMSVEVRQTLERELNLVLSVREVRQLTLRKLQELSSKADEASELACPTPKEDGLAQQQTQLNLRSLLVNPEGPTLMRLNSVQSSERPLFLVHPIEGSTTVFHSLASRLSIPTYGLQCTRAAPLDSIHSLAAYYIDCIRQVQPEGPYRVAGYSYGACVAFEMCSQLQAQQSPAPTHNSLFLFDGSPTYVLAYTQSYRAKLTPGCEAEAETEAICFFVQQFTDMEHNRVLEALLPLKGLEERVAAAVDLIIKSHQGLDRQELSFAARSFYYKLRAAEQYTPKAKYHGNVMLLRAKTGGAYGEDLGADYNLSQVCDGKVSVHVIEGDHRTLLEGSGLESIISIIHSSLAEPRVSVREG

SMILES: COc1cc(OC)nc(NC(=O)NS(=O)(=O)c2ncccc2C(=O)N(C)C)n1
- outcome [1]: inactive
- outcome [2]: inactive
- outcome [3]: inactive
- outcome [4]: inactive
- outcome [5]: inactive
- outcome [6]: inactive

SMILES: CN(C)N=O
- outcome [1]: inactive
- outcome [7]: inactive
- outcome [4]: inactive
- outcome [5]: inactive
- outcome [6]: inactive
- outcome [8]: inactive
- outcome [9]: inactive

SMILES: CC12CC1(C)C(=O)N(c1cc(Cl)cc(Cl)c1)C2=O (stereo unspecified)
- outcome [1]: inactive
- outcome [4]: inactive
- outcome [5]: inactive
- outcome [6]: inactive
- outcome [10]: inactive
- AC50 [11]: 20.9 µM (active)
- AC50 [12]: 30.9 µM (active)
- AC50 [13]: 14.1 µM (active)
- outcome [14]: inactive
- outcome [15]: inactive
- outcome [8]: inactive
- AC50 [9]: 5.61 µM (active)

SMILES: CC(C)(c1ccc(OCC2CO2)cc1)c1ccc(OCC2CO2)cc1 (stereo unspecified)
- outcome [1]: inactive
- outcome [2]: inactive
- outcome [3]: inactive
- outcome [4]: inactive
- outcome [6]: inactive

SMILES: CCC(C)(C)c1ccc(O)c(C(C)(C)CC)c1
- outcome [1]: inactive
- outcome [2]: inactive
- outcome [3]: inactive
- outcome [6]: inactive
- outcome [8]: inactive
- outcome [9]: inactive

SMILES: CC(C)(C)CC(C)(C)c1ccc(O)cc1
- AC50 [1]: 1.04 µM (active) and 593 nM (active) and 1.02 µM (active)
- AC50 [16]: 11.2 µM (active)
- AC50 [4]: 11.3 µM (active) and 11.2 µM (active)
- AC50 [5]: 11.2 µM (active)
- outcome [8]: inactive
- outcome [9]: inactive

SMILES: Cc1ccc2ccccc2c1C
- outcome [1]: inactive
- outcome [2]: inactive
- outcome [3]: inactive
- outcome [6]: inactive
- outcome [17]: inactive

SMILES: COP(=S)(OC)Oc1ccc(Sc2ccc(OP(=S)(OC)OC)cc2)cc1
- AC50 [1]: 33.8 µM (active)
- outcome [2]: inactive
- outcome [3]: inactive
- outcome [4]: inactive
- outcome [6]: inactive
- outcome [17]: inactive

SMILES: CN(CCCC(=O)c1cccnc1)N=O
- outcome [10]: inactive
- outcome [11]: inactive
- outcome [12]: inactive
- outcome [13]: inactive
- outcome [14]: inactive
- outcome [15]: inactive

SMILES: COP(=O)(OC)OC
- outcome [2]: inactive
- outcome [3]: inactive
- outcome [16]: inactive
- outcome [7]: inactive
- outcome [4]: inactive
- outcome [5]: inactive
- outcome [6]: inactive
- outcome [17]: inactive

SMILES: O=C(NCO)NCO
- outcome [2]: inactive
- outcome [3]: inactive
- outcome [5]: inactive
- outcome [6]: inactive

SMILES: C(=NC1CCCCC1)=NC1CCCCC1
- outcome [11]: inactive
- outcome [18]: inactive
- outcome [19]: inactive
- outcome [15]: inactive

SMILES: ClC(Cl)=C(Cl)C(Cl)=C(Cl)Cl
- outcome [2]: inactive
- outcome [3]: inactive
- outcome [4]: inactive
- outcome [5]: inactive
- outcome [6]: inactive
- outcome [17]: inactive

Reference: PubChem BioAssay (EPA / NIEHS)
